# Measurements as given in the supplement of paper PMC8866396.
# ± gives the standard deviation of the averaged measurements.
# Tested on: IL-6-GFP PC-9GR
# Test: cell viability (CCK-8 OD) relative to DMSO control (fraction of control); higher = more viable cells
# Conditions: compound concentration: 10 uM; treatment time: 48 h
# Outline: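 Compounds from a purchased library of 510 were each tested at a final 10 μM for 48 h on PC-9 and PC-9GR lung cancer cells plated at 3000 cells/well in 96-well plates. These cells overexpressed IL-6-GFP from a lentiviral construct. Viability came from CCK-8 absorbance, given as the optical density of each well over that of the vehicle control well, across independent replicates numbering two.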
row,SMILES,cell viability
1,O=C(O)CCCc1ccc(N(CCCl)CCCl)cc1 [Chloroambucil],0.937 ± 0.15
2,Cn1cc(C2=C(c3cn(C4CCN(Cc5ccccn5)CC4)c4ccccc34)C(=O)NC2=O)c2ccccc21,1.09 ± 0.062
3,CCC1(O)C(=O)OCc2c1cc1n(c2=O)Cc2cc3ccccc3nc2-1 (configuration not stated) [Camptothecin],0.807 ± 0.36
4,O=C(O)C1C2CCC(O2)C1C(=O)[O][Na] (configuration not stated) [Sodium Demethylcantharidate],1.12 ± 0.29
5,CCC1=CC2CN3CCc4c([nH]c5ccccc45)C(C(=O)OC)(C2)C13 (configuration not stated) [Catharanthine],1.02 ± 0.093
6,CN(C)NC(=O)CCC(=O)O [Daminozide],1.09 ± 0.18
7,C=CCN1CC(C(=O)N(CCCN(C)C)C(=O)NCC)CC2c3cccc4[nH]cc(c34)CC21 (configuration not stated) [Cabergoline],0.968 ± 0.23
8,CC12CCC3C(CCC4=C(O)C(=O)CCC43C)C1CCC2=O (configuration not stated) [Formestane],1.4 ± 0.13
9,O=C(O)c1nn(Cc2ccc(Cl)cc2Cl)c2ccccc12 [Lonidamine],1.29 ± 0.1
10,O=c1c2ccccc2[se]n1-c1ccccc1 [Ebselen],0.788 ± 0.063
11,Cl.Cn1c(CCCC(=O)O)nc2cc(N(CCCl)CCCl)ccc21 [Bendamustine HCl],1.26 ± 0.066
12,CC(C)(C)NCC(O)c1ccccc1Cl.Cl (configuration not stated) [Tulobuterol hydrochloride],1.07 ± 0.17
13,Cc1c(N)nc(C(CC(N)=O)NCC(N)C(N)=O)nc1C(=O)NC(C(=O)NC(C)C(O)C(C)C(=O)NC(C(=O)NCCc1nc(-c2nc(C(=O)NCCC[S+](C)C)cs2)cs1)C(C)O)C(OC1OC(CO)C(O)C(O)C1OC1OC(CO)C(O)C(OC(N)=O)C1O)c1c[nH]cn1.O=S(=O)([O-])O (configuration not stated) [Bleomycin sulfate],0.653 ± 0.13
14,Cc1cccc(C(C)c2c[nH]cn2)c1C.Cl (configuration not stated) [Medetomidine HCl],1.25 ± 0.37
15,CC(C)[N+](C)(CCC(C(N)=O)(c1ccccc1)c1ccccc1)C(C)C.[I-] [Isopropamide Iodide],0.876 ± 0.069
16,COC1=CC2C3Cc4ccc(OC)c(O)c4C2(CCN3C)CC1=O.Cl (configuration not stated) [Sinomenine hydrochloride],1.33 ± 0.43

row,SMILES,cell viability
1,COc1cc2c(cc1O)CC1c3c(cc(O)c(OC)c3-2)CCN1C (configuration not stated) [Boldine],0.922 ± 0.2
2,CCC1(O)C(=O)OCc2c1cc1n(c2=O)Cc2c-1nc1ccccc1c2CCNC(C)C.Cl (configuration not stated) [Belotecan (CKD-602) hydrochloride],0.322 ± 0.15
3,CC(C)C12OC1C1OC13C1(C)CCC4=C(COC4=O)C1CC1OC13C2O (configuration not stated) [Triptolide (PG490)],0.466 ± 0.21
4,COc1cc2c(c(OC)c1OC)-c1ccc(OC)c(=O)cc1C(NC(C)=O)CC2 (configuration not stated) [Colchicine],0.584 ± 0.1
5,COC(=O)CC(O)(CCC(C)(C)O)C(=O)OC1C(OC)=CC23CCCN2CCc2cc4c(cc2C13)OCO4 (configuration not stated) [Harringtonine],0.245 ± 0.14
6,CC1CCC2N(C1)CC1C3CC4C(CC(O)C5CC(O)CCC54C)C3CCC1C2(C)O (configuration not stated) [Peimine],1.12 ± 0.26
7,CC(C)C12OC1C1OC13C1(C)CCC4=C(COC4=O)C1CC1OC13C2=O (configuration not stated) [Triptonide],0.403 ± 0.18
8,NC(Cc1ccc(N(CCCl)CCCl)cc1)C(=O)O (configuration not stated) [Melphalan],0.78 ± 0.037
9,COC1=CC2C3Cc4ccc(OC)c(O)c4C2(CCN3C)CC1=O (configuration not stated) [Sinomenine],1.31 ± 0.18
10,O.O=P1(N(CCCl)CCCl)NCCCO1 (configuration not stated) [Cyclophosphamide Monohydrate],1.16 ± 0.065
11,O=P1(NCCCl)OCCCN1CCCl (configuration not stated) [Ifosfamide],1.15 ± 0.092
12,Cn1c(CCCC(=O)O)nc2cc(N(CCCl)CCCl)ccc21 [Bendamustine],1.02 ± 0.09
13,c1ccc2c(c1)Sc1ccccc1N2CC1CN2CCC1CC2 (configuration not stated) [Mequitazine],0.705 ± 0.19
14,CC1CC(=O)CC2CCC3C4CCC(O)C4(C)CCC3C12C (configuration not stated) [Mesterolone],1.26 ± 0.32
15,COc1cc(C2c3cc4c(cc3C(O)C3COC(=O)C23)OCO4)cc(OC)c1OC (configuration not stated) [Picropodophyllin (PPP)],0.668 ± 0.27
16,CC12CCC3c4ccc(OC(=O)N(CCCl)CCCl)cc4CCC3C1CCC2OP(=O)([O-])[O-].[Na+].[Na+] (configuration not stated) [Estramustine phosphate sodium],0.645 ± 0.29
